Experimental data: the supplement of paper PMC8728848
The sample as a whole holds a higher share of the strongest signals than the screen did.

How the values were obtained:
Assay in all cases: glycan array binding signal (z-score within array); higher = stronger binding
Conditions in all cases: glycan notation: IUPAC condensed, linker removed
[1] = target: Fuc(a1-3)[Gal(b1-4)]GlcNAc(b1-2)Man(a1-3)[Fuc(a1-3)[Gal(b1-4)]GlcNAc(b1-2)Man(a1-6)]Man(b1-4)GlcNAc(b1-4)GlcNAc
In short: (§1)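 The binding signal is a Z-score computed within each array and averaged over linkers. Arrays of the same protein sequence at different concentrations or buffers were also averaged together. Data originate from 3228 arrays in the Consortium for Functional Glycomics database, kept only where the protein sequence was available.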

[2] = target: Fuc(a1-3)[Gal(b1-4)]GlcNAc(b1-3)Gal(b1-3)[Fuc(a1-4)]GlcNAc
In short: as §1

[3] = target: Fuc(a1-3)[Gal3S(b1-4)]Glc
In short: as §1

[4] = target: Fuc(a1-3)[GalNAc(b1-4)]GlcNAc
In short: as §1

[5] = target: Gal(a1-3)Gal(b1-3)GlcNAc(b1-6)GalNAc
In short: as §1

[6] = target: Gal(a1-3)Gal(b1-4)GlcNAc
In short: as §1

[7] = target: Gal(a1-3)Gal(b1-4)GlcNAc(b1-3)GalNAc
In short: as §1

[8] = target: Gal(a1-3)Gal(b1-4)[Fuc(a1-3)]GlcNAc
In short: as §1

[9] = target: Gal(b1-3)GlcNAc(b1-3)Gal(b1-3)GlcNAc
In short: as §1

[10] = target: Gal(b1-3)GlcNAc(b1-3)Gal(b1-4)GlcNAc
In short: as §1

[11] = target: Gal(b1-3)GlcNAc(b1-3)Gal(b1-4)[Fuc(a1-3)]GlcNAc
In short: as §1

[12] = target: Gal(b1-4)Glc6S
In short: as §1

[13] = target: Gal(b1-4)GlcNAc(a1-6)Gal(b1-4)GlcNAc
In short: as §1

[14] = target: Gal(b1-4)GlcNAc(b1-2)Man(a1-3)Man(b1-4)GlcNAc(b1-4)GlcNAc
In short: as §1

[15] = target: Gal(b1-4)GlcNAc(b1-2)Man(a1-3)[GlcNAc(b1-4)][Gal(b1-4)GlcNAc(b1-2)Man(a1-6)]Man(b1-4)GlcNAc(b1-4)GlcNAc
In short: as §1

[16] = target: Gal(b1-4)GlcNAc(b1-2)Man(a1-6)[GlcNAc(b1-2)Man(a1-3)]Man(b1-4)GlcNAc(b1-4)GlcNAc
In short: as §1

[17] = target: Gal(b1-4)GlcNAc(b1-3)Gal(b1-4)GlcNAc(b1-3)Gal(b1-4)GlcNAc(b1-2)Man(a1-3)[Gal(b1-4)GlcNAc(b1-3)Gal(b1-4)GlcNAc(b1-3)Gal(b1-4)GlcNAc(b1-2)Man(a1-6)]Man(b1-4)GlcNAc(b1-4)GlcNAc
In short: as §1

[18] = target: Gal(b1-4)GlcNAc(b1-3)Gal(b1-4)GlcNAc(b1-3)Gal(b1-4)GlcNAc(b1-2)Man(a1-3)[Gal(b1-4)GlcNAc(b1-3)Gal(b1-4)GlcNAc(b1-3)Gal(b1-4)GlcNAc(b1-2)Man(a1-6)]Man(b1-4)GlcNAc(b1-4)[Fuc(a1-6)]GlcNAc
In short: as §1

[19] = target: Gal(b1-4)GlcNAc(b1-3)Gal(b1-4)GlcNAc(b1-3)Gal(b1-4)GlcNAc(b1-2)[Gal(b1-4)GlcNAc(b1-3)Gal(b1-4)GlcNAc(b1-3)Gal(b1-4)GlcNAc(b1-6)]Man(a1-6)[Gal(b1-4)GlcNAc(b1-3)Gal(b1-4)GlcNAc(b1-3)Gal(b1-4)GlcNAc(b1-2)Man(a1-3)]Man(b1-4)GlcNAc(b1-4)[Fuc(a1-6)]GlcNAc
In short: as §1

[20] = target: Gal(b1-4)GlcNAc(b1-3)Gal(b1-4)GlcNAc(b1-3)Gal(b1-4)GlcNAc(b1-3)Gal(b1-4)GlcNAc(b1-2)Man(a1-3)[Gal(b1-4)GlcNAc(b1-3)Gal(b1-4)GlcNAc(b1-3)Gal(b1-4)GlcNAc(b1-3)Gal(b1-4)GlcNAc(b1-2)Man(a1-6)]Man(b1-4)GlcNAc(b1-4)[Fuc(a1-6)]GlcNAc
In short: as §1

[21] = target: Gal(b1-4)GlcNAc(b1-3)Gal(b1-4)GlcNAc(b1-3)Gal(b1-4)GlcNAc(b1-3)Gal(b1-4)GlcNAc(b1-3)Gal(b1-4)GlcNAc(b1-2)Man(a1-3)[Gal(b1-4)GlcNAc(b1-3)Gal(b1-4)GlcNAc(b1-3)Gal(b1-4)GlcNAc(b1-3)Gal(b1-4)GlcNAc(b1-3)Gal(b1-4)GlcNAc(b1-2)Man(a1-6)]Man(b1-4)GlcNAc(b1-4)GlcNAc
In short: as §1

[22] = target: Gal(b1-4)GlcNAc(b1-3)Gal(b1-4)GlcNAc(b1-3)Gal(b1-4)GlcNAc(b1-3)Gal(b1-4)GlcNAc(b1-3)Gal(b1-4)GlcNAc(b1-2)[Gal(b1-4)GlcNAc(b1-3)Gal(b1-4)GlcNAc(b1-3)Gal(b1-4)GlcNAc(b1-3)Gal(b1-4)GlcNAc(b1-3)Gal(b1-4)GlcNAc(b1-6)]Man(a1-6)[Gal(b1-4)GlcNAc(b1-3)Gal(b1-4)GlcNAc(b1-3)Gal(b1-4)GlcNAc(b1-3)Gal(b1-4)GlcNAc(b1-3)Gal(b1-4)GlcNAc(b1-2)Man(a1-3)]Man(b1-4)GlcNAc(b1-4)[Fuc(a1-6)]GlcNAc
In short: as §1

[23] = target: Gal(b1-4)GlcNAc(b1-3)[Gal(b1-4)GlcNAc(b1-6)]Gal(b1-4)GlcNAc
In short: as §1

[24] = target: Gal(b1-4)GlcNAc(b1-3)[GlcNAc(b1-6)]Gal(b1-4)GlcNAc
In short: as §1

[25] = target: Gal6S(b1-3)GlcNAc6S
In short: as §1

[26] = target: Gal6S(b1-4)Glc
In short: as §1

[27] = target: GalNAc(b1-4)GlcNAc(b1-3)GalNAc(b1-4)GlcNAc
In short: as §1

[28] = target: GalNAc(b1-4)GlcNAc6S
In short: as §1

[29] = target: GlcNAc(a1-4)Gal(b1-4)GlcNAc(b1-3)Gal(b1-4)GlcNAc
In short: as §1

[30] = target: GlcNAc(b1-2)Man(a1-3)[GlcNAc(b1-4)][GlcNAc(b1-2)Man(a1-6)]Man(b1-4)GlcNAc(b1-4)[Fuc(a1-6)]GlcNAc
In short: as §1

[31] = target: GlcNAc(b1-3)Gal(b1-4)Glc
In short: as §1

[32] = target: GlcNAc(b1-3)Gal(b1-4)GlcNAc(b1-3)Gal(b1-4)GlcNAc(b1-3)Gal(b1-4)GlcNAc(b1-2)Man(a1-3)[GlcNAc(b1-3)Gal(b1-4)GlcNAc(b1-3)Gal(b1-4)GlcNAc(b1-3)Gal(b1-4)GlcNAc(b1-2)Man(a1-6)]Man(b1-4)GlcNAc(b1-4)[Fuc(a1-6)]GlcNAc
In short: as §1

[33] = target: GlcNAc(b1-6)Gal(b1-4)GlcNAc
In short: as §1

[34] = target: Kdn(a2-3)Gal(b1-4)GlcNAc
In short: as §1

[35] = target: Neu5Ac(a2-3)Gal(b1-3)GlcNAc
In short: as §1

[36] = target: Neu5Ac(a2-3)Gal(b1-3)GlcNAc(b1-3)Gal(b1-4)GlcNAc
In short: as §1

[37] = target: Neu5Ac(a2-3)Gal(b1-3)[Fuc(a1-4)]GlcNAc
In short: as §1

[38] = target: Neu5Ac(a2-3)Gal(b1-4)GlcNAc(b1-2)Man
In short: as §1

[39] = target: Neu5Ac(a2-3)Gal(b1-4)GlcNAc(b1-3)Gal(b1-4)GlcNAc(b1-3)Gal(b1-4)GlcNAc(b1-2)Man(a1-3)[Neu5Ac(a2-3)Gal(b1-4)GlcNAc(b1-3)Gal(b1-4)GlcNAc(b1-3)Gal(b1-4)GlcNAc(b1-2)Man(a1-6)]GalNAc
In short: as §1

[40] = target: Neu5Ac(a2-3)Gal(b1-4)[Fuc(a1-3)]GlcNAc(b1-6)[Gal(b1-3)]GalNAc
In short: as §1

[41] = target: Neu5Ac(a2-3)Gal(b1-4)[Fuc(a1-3)]GlcNAc6S
In short: as §1

[42] = target: Neu5Ac(a2-6)Gal(b1-3)GlcNAc(b1-3)[Gal(b1-4)GlcNAc(b1-6)]Gal(b1-4)Glc
In short: as §1

[43] = target: Neu5Ac(a2-6)Gal(b1-4)GlcNAc(b1-2)Man(a1-3)[Neu5Ac(a2-6)Gal(b1-4)GlcNAc(b1-2)Man(a1-6)]Man(b1-4)GlcNAc(b1-4)GlcNAc
In short: as §1

[44] = target: Neu5Ac(a2-8)Neu5Ac(a2-3)[GalNAc(b1-4)]Gal(b1-4)Glc
In short: as §1

[45] = target: Neu5Ac(a2-8)Neu5Ac(a2-8)Neu5Ac
In short: as §1

B1: CC1G-10077 (Coprinopsis cinerea), A8NDT7 (protein)
chain: MALNEGVYWIRNSRFTNKVLDLDAANVAKGTSILDFNEHGTFNENHNQLWIVERFQSRDTYLIRSVHSNLVLDLSQGLSANGTPILCWTQHGGTNQQWRIEWVKDDNKTPLYRIVSVATGTAISHNEDDSSAYTVAWSVDDGPKQLWSFDPFVTPLLYRLRVKSTSRVLDLAAASADNGTLALAWEQHTAITKRNQLWWLPYRSGAEEYTIQCLETSTVADLSGGNSGNGTPIYGWQSHGGRNQQWKFEPTSDSGDYYHIKNVEGGSVMDAYMNDSQKRVGGWSNNGGDNQKWLLDPLPSPGPGWVLIQNGGTGKFLCSTPSGDIGTADGPETVYDYSVQWRFIQREYTGVYHVVNRATGAYLRQIGTSMPSIGLAEENDDELKDWWMLETYDNSEIGLASIISRWTGNVLDHYGGVSVQALDNNTENSYRSWAIIPARDWLTSFSLVNGQGGLCLAAQYAREETRLSTTANVNDFHAQWVFRKPSGSSGYTIQNKYNNHYVGGTSARWELVVCCNKYFGIRNTSTQKYLAIEDGQVTFQDQDMTDRKQCWELCSGRATDTSGNDYDLIYMDDDLLEVMIPWVGDKQGDLKHYIEKRATKKPPKDKGGWQLPAAGLIKKPKFNDIRQLLQELIEQWEWDVVNEEREQIQTLVSIDEAEARRLLGRRPHPDIVAAYQRSRSSTLFRIDRQGYFNIAGDRYVNIQGQYGDDSYFHIALPVGVRFGREQIRRFLRDSLDRSTSVTITPTTCKPPSGGPDYNRDPDSDGDNSWIKWTIAVVGTSAIKHSEL
[1]
  glycan array binding signal (z-score): -0.467
[2]
  glycan array binding signal (z-score): -0.51
[3]
  glycan array binding signal (z-score): -0.424
[4]
  glycan array binding signal (z-score): -0.4
[5]
  glycan array binding signal (z-score): 1.19
[6]
  glycan array binding signal (z-score): 0.177
[7]
  glycan array binding signal (z-score): -0.3
[8]
  glycan array binding signal (z-score): 0.744
[9]
  glycan array binding signal (z-score): 0.08
[10]
  glycan array binding signal (z-score): 0.142
[11]
  glycan array binding signal (z-score): 0.199
[12]
  glycan array binding signal (z-score): -0.024
[13]
  glycan array binding signal (z-score): 3.26
[14]
  glycan array binding signal (z-score): 1.15
[15]
  glycan array binding signal (z-score): 0.424
[16]
  glycan array binding signal (z-score): 3.12
[17]
  glycan array binding signal (z-score): 2.19
[18]
  glycan array binding signal (z-score): 3.5
[19]
  glycan array binding signal (z-score): 3.22
[20]
  glycan array binding signal (z-score): 3.19
[21]
  glycan array binding signal (z-score): 3.72
[22]
  glycan array binding signal (z-score): 3.25
[23]
  glycan array binding signal (z-score): 1.18
[24]
  glycan array binding signal (z-score): 3.85
[25]
  glycan array binding signal (z-score): -0.314
[26]
  glycan array binding signal (z-score): 0.062
[27]
  glycan array binding signal (z-score): 4.2
[28]
  glycan array binding signal (z-score): 4.35
[29]
  glycan array binding signal (z-score): -0.431
[30]
  glycan array binding signal (z-score): -0.482
[31]
  glycan array binding signal (z-score): -0.371
[32]
  glycan array binding signal (z-score): -0.141
[33]
  glycan array binding signal (z-score): 3.18
[34]
  glycan array binding signal (z-score): -0.466
[35]
  glycan array binding signal (z-score): -0.452
[36]
  glycan array binding signal (z-score): -0.476
[37]
  glycan array binding signal (z-score): -0.473
[38]
  glycan array binding signal (z-score): -0.331
[39]
  glycan array binding signal (z-score): -0.417
[40]
  glycan array binding signal (z-score): -0.37
[41]
  glycan array binding signal (z-score): -0.468
[42]
  glycan array binding signal (z-score): 0.306
[43]
  glycan array binding signal (z-score): -0.326
[44]
  glycan array binding signal (z-score): -0.233
[45]
  glycan array binding signal (z-score): -0.448
